Consider eight compounds from PubChem BioAssay (NCI).

Among the test systems are NCI-H23 lung; NCI-H226 lung; NCI-H322M lung; HOP-62 NSCLC; NCI-H460 lung; HOP-92 NSCLC; NCI-H522 lung; A549/ATCC NSCLC; 786-0 renal; COLO 205 colon; DU-145 prostate; K-562 leukemia; MALME-3M melanoma; MDA-MB-231 breast; RXF 393 renal; SF-268 CNS; SF-295 CNS; SF-539 CNS; UACC-257 melanoma; M14 melanoma.
Holding throughout (assay): NCI-60 one-dose screen, 48 h (100 = growth as untreated, 0 = no growth, -100 = all killed)
Common to all, as to details: 10 µM unless noted

Compounds without any hit were thinned out: in the full panel of roughly 83,000, 20% have a hit.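 Method: cells in 96-well plates; compound added at one concentration; 48 h incubation; percent growth measured; values under 10 scored active.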 Values without a mark were called inactive. Active and inactive are the calls of the source.

Consider `O=C(/C=C/c1cccc([N+](=O)[O-])c1)c1ccc(Nc2nc(Nc3ccc(F)cc3)nc(Nc3ccc(Cl)cc3)n2)cc1`, for which the growth in the test on NCI-H23 lung was 81.4%; with NCI-H226 lung, 87.2%; in the test on NCI-H322M lung, 87.6%; in the test on HOP-62 NSCLC, 151%; in the test with NCI-H460 lung, 91.9%; in the test on HOP-92 NSCLC it was 50.9%. Besides, the growth with NCI-H522 lung was 82.8%; in the test with A549/ATCC NSCLC, 83%; in the test on 786-0 renal, 99.4%; in the test with COLO 205 colon, 91.2%; with DU-145 prostate it was 106%; in the test with K-562 leukemia it was 70%. Moreover, the growth in the test on MALME-3M melanoma was 105%; in the test on MDA-MB-231 breast, 92.2%; in the test with RXF 393 renal it was 3.04% (active); in the test on SF-268 CNS, 93.8%; with SF-295 CNS it was 84.8%; with SF-539 CNS, 106%. The values for the growth in the test on UACC-257 melanoma and with M14 melanoma were 100% and 92.5%, respectively.

Regarding `C/C(=N\NC(=O)c1ccc(C(C)(C)C)cc1)c1ccc(O)cc1O`, the growth in the test with NCI-H23 lung was 23.7%; in the test with NCI-H226 lung, 25.6%; in the test with NCI-H322M lung it was 25.5%; with HOP-62 NSCLC, 20.9%; in the test with NCI-H460 lung, 3.99% (active); in the test on HOP-92 NSCLC, 59.3%. In addition, the growth in the test with NCI-H522 lung was 27.5%; in the test with A549/ATCC NSCLC it was 21.5%; with 786-0 renal it was 15.3%; in the test on COLO 205 colon, 7.24% (active); in the test on DU-145 prostate, 29.3%; with K-562 leukemia, 12.9%. The growth in the test with MALME-3M melanoma is 28.4%; in the test on MDA-MB-231 breast, 37.4%; in the test with RXF 393 renal it was -9.15% (active); in the test with SF-268 CNS, 27.6%; in the test on SF-295 CNS, 16.2%; with SF-539 CNS it was 14.7%. Moreover, the growth in the test on UACC-257 melanoma is 8.32% (active); with M14 melanoma, 23%.

As for `CO[C@]12C=C/C(=C(/C(=O)OCc3cccnc3)C(=O)CCCCCCCC[C@]3(OC)C=C/C(=C(/C(=O)OCc4cccnc4)C(=O)CCCCCCCC1)O3)O2`, the growth with NCI-H23 lung was -75.3% (active); in the test with NCI-H226 lung, -78.1% (active); with NCI-H322M lung it was -85% (active); in the test with HOP-62 NSCLC it was -33.1% (active); with NCI-H460 lung, -18.3% (active); in the test with HOP-92 NSCLC, -28.5% (active). Besides, the growth in the test on NCI-H522 lung is -39.6% (active); in the test with A549/ATCC NSCLC, -19.6% (active); in the test with 786-0 renal it was -64.1% (active); in the test with COLO 205 colon, -56.5% (active); in the test with DU-145 prostate it was -95.3% (active); with K-562 leukemia, 0.254% (active). The growth is -38.4% (active) in the test with MALME-3M melanoma; -38.3% (active) in the test with MDA-MB-231 breast; -75.4% (active) in the test on RXF 393 renal; -72.1% (active) in the test with SF-268 CNS; -79.1% (active) in the test on SF-295 CNS; -55.2% (active) in the test on SF-539 CNS. The growth in the test with UACC-257 melanoma is -43.2% (active); in the test with M14 melanoma it was -47% (active).

In the case of `FC(F)(F)c1cccc(-c2nnn(Cc3cc(-c4cccc(Cl)c4)no3)n2)c1`, the growth in the test on NCI-H23 lung is 102%; in the test on NCI-H226 lung, 101%; in the test on NCI-H322M lung it was 111%; in the test on HOP-62 NSCLC, 108%; in the test on NCI-H460 lung, 103%; in the test with HOP-92 NSCLC it was 100%. Also, the growth in the test on NCI-H522 lung was 99.6%; with A549/ATCC NSCLC, 100%; with 786-0 renal it was 105%; in the test with COLO 205 colon, 112%; in the test on DU-145 prostate, 113%; in the test on K-562 leukemia, 113%. For the same compound, the growth in the test with MALME-3M melanoma is 97.5%; in the test with MDA-MB-231 breast, 117%; with RXF 393 renal, 109%; in the test with SF-268 CNS, 99.1%; with SF-295 CNS it was 111%; in the test with SF-539 CNS it was 102%. In addition, the growth is 96.3% with UACC-257 melanoma and 101% in the test with M14 melanoma.

With `COC(=O)c1c(C)nc(C)c2c1C(=O)C(Br)=C(NCCCCO)C2=O`, the growth was 51.1% in the test with NCI-H23 lung; 96.7% in the test on NCI-H226 lung; 75.5% in the test with NCI-H322M lung; 114% in the test with HOP-62 NSCLC; 40% with NCI-H460 lung; 140% with HOP-92 NSCLC. For the same compound, the growth in the test with NCI-H522 lung is 71.1%; in the test with A549/ATCC NSCLC, 75.1%; in the test on 786-0 renal it was 89.2%; in the test with COLO 205 colon, 17%; with DU-145 prostate it was 79.6%; with K-562 leukemia it was 71%. In addition, the growth in the test with MALME-3M melanoma is -2.98% (active); with MDA-MB-231 breast, 75.1%; in the test on RXF 393 renal it was 77.7%; in the test on SF-268 CNS, 76.3%; in the test on SF-295 CNS, 72.1%; with SF-539 CNS, 89.5%. Also, the growth in the test with UACC-257 melanoma is 45.6%; with M14 melanoma, 46.9%.

As to `O=C(OCC(O)(CO)C(=O)NC12CC3CC(CC(C3)C1)C2)c1ccc(Cl)cc1` (stereo not given), the growth in the test on NCI-H23 lung was 97.6%; with NCI-H226 lung, 89.1%; with NCI-H322M lung, 103%; in the test on HOP-62 NSCLC, 103%; in the test on NCI-H460 lung it was 105%; with HOP-92 NSCLC it was 101%. The growth with NCI-H522 lung was 88.2%; in the test on A549/ATCC NSCLC, 91.4%; in the test with 786-0 renal it was 99.4%; in the test on COLO 205 colon, 102%; with DU-145 prostate, 108%; in the test with K-562 leukemia, 91.4%. Moreover, the growth with MALME-3M melanoma is 103%; in the test with MDA-MB-231 breast it was 101%; with RXF 393 renal, 101%; in the test on SF-268 CNS, 99.7%; in the test on SF-295 CNS, 93.1%; in the test with SF-539 CNS, 107%. Further, the growth in the test on UACC-257 melanoma is 99.2%; with M14 melanoma it was 98.7%.

As for `CN(C)CC1C(=O)O[C@H]2[C@H]1CC/C(COC(=O)NCc1ccc(Cn3c(=O)sn(CCCI)c3=O)cc1)=C\CC[C@@]1(C)O[C@@H]21` (stereo not given in full), the growth in the test with NCI-H23 lung is 55.3%; in the test with NCI-H226 lung, -27.4% (active); with NCI-H322M lung, 95.1%; in the test with HOP-62 NSCLC, 83.8%; in the test with NCI-H460 lung, 100%; in the test on HOP-92 NSCLC, -87.2% (active). In addition, the growth with NCI-H522 lung was -84.3% (active); in the test on A549/ATCC NSCLC, 101%; with 786-0 renal, -73.2% (active); in the test with COLO 205 colon, -63% (active); in the test on DU-145 prostate, -69.8% (active); in the test on K-562 leukemia, -0.241% (active). Further, the growth in the test with MALME-3M melanoma was -75.6% (active); in the test with MDA-MB-231 breast, 60.4%; in the test on RXF 393 renal, -87% (active); in the test on SF-268 CNS it was 57.7%; in the test with SF-295 CNS it was 96.8%; in the test on SF-539 CNS, 24.4%. Moreover, the growth with UACC-257 melanoma was -39.8% (active); in the test on M14 melanoma it was -56.7% (active).

Regarding `CCN(CC)c1ccc(/C=N/NC(=O)c2ccccc2Nc2ccnc(C(F)(F)F)c2)c(O)c1`, the growth was 40.4% in the test on NCI-H23 lung; 8.93% (active) in the test with NCI-H226 lung; 39.7% with NCI-H322M lung; 28% with HOP-62 NSCLC; 4.43% (active) with NCI-H460 lung; 19.9% with HOP-92 NSCLC. The growth was 42.9% in the test on NCI-H522 lung; 35.8% in the test with A549/ATCC NSCLC; 16.6% in the test with 786-0 renal; 25.7% in the test with COLO 205 colon; 20.7% in the test with DU-145 prostate; 62.9% in the test with K-562 leukemia. Further, the growth was 45.3% in the test on MALME-3M melanoma; 56.8% in the test on MDA-MB-231 breast; 51.4% in the test with RXF 393 renal; 14.5% in the test with SF-268 CNS; 24.1% in the test with SF-295 CNS; -11.1% (active) in the test with SF-539 CNS. Further, the growth is 19.2% in the test on UACC-257 melanoma and -17.4% (active) in the test with M14 melanoma.
